Screening data from PubChem BioAssay.
HCMV antiviral = inhibitors of human cytomegalovirus; actives 4.5% (n = 410,000); activity change, negative = inhibition, % at 57.5 µM; HFF cells, HCMV-luciferase reporter, 72 h; hits give low values; in the data active = activity change below about -60%; inconclusive = no clear call, values can overlap the other calls; inactive = above about -39%
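Cell-based, HFFs, 1000 cells/well, 16 h 37C; cpds in DMSO + HCMV-luc, MOI 1 PFU/cell; 72 h 37C; OneGlo luminescence after 5 min RT; norm. to buffer vs Salinomycin 10uM.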
Marburg entry inh = blocks Marburg virus binding to or entry into cells. Marburg virus pseudotyped entry inhibition, cell reporter. Potency, µM (top dose mostly 37.8 µM), inactives show top-dose activity change, negative = inhibition, most hits filed as inhibitors. actives 1.8% (n = 300,000). AID 540276; calls by dose curve; tested in HEK293 cells; note: potency is the fitted concentration of half-maximal effect
FMDV inh = foot and mouth disease virus antiviral activity. FMDV antiviral cell-based qHTS. Potency, µM (doses to about 57.9 µM), for inactives: top-dose activity change, negative = inhibition, actives largely listed as inhibitors. actives 1.2% (n = 410,000). AID 1159524; calls by dose curve; tested in HEK293T cells; note: read-out not given here; potency is the fitted concentration of half-maximal effect; nearly all actives have a fitted effect of over 45% in size
Lassa entry inh = blocks Lassa virus binding to or entry into cells | Potency, µM (highest dose often 37.9 µM), for the others: at the top dose activity change, negative = inhibition, most hits filed as inhibitors | AID 540256 | Lassa virus pseudotype entry inhibition, cell reporter | actives 1.2% (n = 300,000); calls by dose curve; tested in HEK293 cells; note: potency is the fitted concentration of half-maximal effect; nearly all actives have a fitted effect of over 50% in size
Starred values were filed as active, the others as inactive; ! = not active in a repeat; [ ] = another dose, or the depositor's remark. This is a sample that favours compounds with a hit; in the whole collection about 6.2% have one here. % is set by controls: 0 for no effect and ±100 for the full control effect.

What do the screens show for `COc1ccccc1N1CCN(C(=O)c2sc3ncn(CC(=O)N4CCC(C)CC4)c(=O)c3c2C)CC1`?
HCMV antiviral: -17.7; FMDV inh: -15.9%

What do the screens show for `COc1ccc(-c2cc(C(F)(F)F)c3c(N)c(C(=O)NCCSC)sc3n2)cc1`?
HCMV antiviral: -1.4; Marburg entry inh: 2.5%[46.1 µM]; FMDV inh: -12.2%; Lassa entry inh: -28.2%[46.1 µM]

Results for COc1ccc(-n2nc(C(=O)NCC(=O)NCc3ccccc3OC)c3ccccc3c2=O)cc1 ?
HCMV antiviral: 24.5; Marburg entry inh: 2.2%[46.1 µM]; FMDV inh: -17.6%; Lassa entry inh: -1.9%[46.1 µM]

What do the screens show for `C=CCn1c(C)cc(C(=O)COc2ccc(S(=O)(=O)N3CCCC3)cc2[N+](=O)[O-])c1C`?
HCMV antiviral: -15.5; Marburg entry inh: 14.2%; FMDV inh: -11.7%; Lassa entry inh: 2.0%

Results for O=c1c(Cl)c(Cl)cnn1Cc1ccccc1Cl ?
HCMV antiviral: -101.0*; Marburg entry inh: 6.51µM*; FMDV inh: 25.1µM*; Lassa entry inh: 13µM*

What do the screens show for `Cc1[nH]c2ccccc2c1SCC(=O)NC1CCCCC1`?
HCMV antiviral: -64.3*; FMDV inh: 14.4%

Results for CCn1c2ccccc2c2cc(/C=N/NC(=O)c3ccc(O)cc3)ccc21 ?
HCMV antiviral: -38.0; Marburg entry inh: 7.08µM*; FMDV inh: -21.9%; Lassa entry inh: 5.01µM*

What do the screens show for `COc1ccc(-c2csc(NC(=O)CSc3ccc(Br)cc3)n2)c(OC)c1`?
HCMV antiviral: 14.7; Marburg entry inh: inconclusive; FMDV inh: inconclusive; Lassa entry inh: 12.6µM*

Results for CCCCCCCn1ccc(O)c(CC(=O)OC)c1=O ?
HCMV antiviral: 45.2; Marburg entry inh: 11.5%[46.1 µM]; FMDV inh: -0.1%; Lassa entry inh: 6.0%

How did COc1cccc(C2CC(c3cccc(NS(C)(=O)=O)c3)=NN2C(=O)c2ccccc2)c1OC (stereo not drawn) do in these assays?
HCMV antiviral: -73.2*; Marburg entry inh: inconclusive; FMDV inh: -17.8%; Lassa entry inh: 14.1µM*

How did COc1ccccc1Nc1ncnc2scc(-c3ccc(F)cc3)c12 do in these assays?
HCMV antiviral: -82.5*; FMDV inh: inconclusive; Lassa entry inh: 5.3%[46.1 µM]

How did Cc1cccc2nc(COc3ccc(Cl)c4cccnc34)cn12 do in these assays?
HCMV antiviral: -80.3*; Marburg entry inh: -4.5%[46.1 µM]; FMDV inh: 14.3%; Lassa entry inh: inconclusive

What do the screens show for `CCn1c(SCc2ccccc2)nc2ccccc2c1=O`?
HCMV antiviral: inconclusive; Marburg entry inh: -19.8%[46.1 µM]; FMDV inh: 8.4%; Lassa entry inh: 3.1%[46.1 µM]

Results for CCc1nc2sccc2c(=O)n1N ?
HCMV antiviral: 7.7; Marburg entry inh: -7.9%[46.1 µM]; FMDV inh: 1.0%; Lassa entry inh: 5.4%

How did CC1=C(C(=O)OCc2ccc3c(c2)OCO3)C(c2cccc([N+](=O)[O-])c2)NC(=O)N1 (stereo not drawn) do in these assays?
HCMV antiviral: -80.7*; FMDV inh: -22.6%

How did CN(C)c1ccc(/C=C2\CCC/C(=C\c3ccccc3)C2=O)cc1 do in these assays?
HCMV antiviral: 33.2; Marburg entry inh: -18.3%; FMDV inh: 10.2%; Lassa entry inh: inconclusive

What do the screens show for `Cc1cccc(/C=N/Nc2cc(N3CCOCC3)nc(N3CCOCC3)n2)c1`?
HCMV antiviral: -14.5; Marburg entry inh: 1.41µM*; FMDV inh: 0.0%; Lassa entry inh: inconclusive

How did O=C(CCN1C(=O)C2C3C=CC(C4CC34)C2C1=O)Oc1ccc(Br)cc1 (stereo not drawn) do in these assays?
HCMV antiviral: -6.4; Marburg entry inh: inconclusive; FMDV inh: -0.3%; Lassa entry inh: 16.5%[46.1 µM]

How did O=C1/C(=C/c2ccccc2)SC(=S)N1N1C(=O)C2CC2C1=O (stereo not drawn) do in these assays?
HCMV antiviral: -17.5; FMDV inh: -5.9%

What do the screens show for `O=C(CSc1nnc2c3ccccc3c3ccccc3c2n1)Nc1ccccc1F`?
HCMV antiviral: -87.8*; Marburg entry inh: 12.8%; FMDV inh: -12.9%; Lassa entry inh: 12.1%

How did COc1ccc(NC(=O)c2ccc(CN3CCN(c4ccccc4)CC3)cc2)cc1OC do in these assays?
Marburg entry inh: 10µM*; FMDV inh: -8.0%; Lassa entry inh: inconclusive

What do the screens show for `CC(C)(C)C(=O)Nc1ccc(N=Nc2ccccc2)cc1`?
HCMV antiviral: -61.8*; Marburg entry inh: inconclusive; FMDV inh: 17.8µM*; Lassa entry inh: inconclusive

How did NC(=Nc1nc(-c2ccccn2)cc2ccccc12)c1ccccn1 do in these assays?
HCMV antiviral: -100.8*; Marburg entry inh: inconclusive; FMDV inh: 0.0%; Lassa entry inh: 0.562µM*

Results for C=CCn1c(O)c(N=NC(=O)OCC)c2ccccc21 ?
HCMV antiviral: -64.3*; Marburg entry inh: 3.2%; FMDV inh: -22.3%; Lassa entry inh: 3.1%

How did CCOC(=O)N1CCN(Cc2nc3cc([N+](=O)[O-])ccc3n2CC)CC1 do in these assays?
HCMV antiviral: 11.7; FMDV inh: -21.4%

How did O=C1NC(=NCc2ccccc2)S/C1=C/c1ccc(O)cc1 do in these assays?
HCMV antiviral: -62.3*; Marburg entry inh: inconclusive; FMDV inh: 69.7%; Lassa entry inh: inconclusive

What do the screens show for `Cc1ccc(C)c(Oc2cc(NC(=O)CCCn3nc(C)c([N+](=O)[O-])c3C)cc([N+](=O)[O-])c2)c1`?
HCMV antiviral: -87.6*; Marburg entry inh: inconclusive; FMDV inh: 0.0%; Lassa entry inh: inconclusive

Results for COc1ccc(Cn2c(=O)c3oc4ccccc4c3n(CC(=O)Nc3cc(C)cc(C)c3)c2=O)cc1 ?
HCMV antiviral: 72.3; FMDV inh: -8.8%; Lassa entry inh: inconclusive

How did COc1cc(NC(=O)c2cccc(C)c2)ccc1NC(=O)c1cc2ccccc2o1 do in these assays?
HCMV antiviral: -86.7*; FMDV inh: -20.6%

Results for COc1ccc(-n2nc3c(N4CCC(C(=O)NCCc5ccco5)CC4)nnc(C)c3c2C)cc1 ?
HCMV antiviral: -30.9; FMDV inh: -8.1%

How did COc1ccc(C(C[N+](=O)[O-])c2c(-c3ccccc3)cc3ccccn23)c(OC)c1 (stereo not drawn) do in these assays?
HCMV antiviral: -71.3*; Marburg entry inh: -35.5%; FMDV inh: -7.9%; Lassa entry inh: -20.9%

How did CC(=NN(Cc1ccccc1)c1ccccc1)c1ccccc1 do in these assays?
HCMV antiviral: -1.9; Marburg entry inh: 12.0%; FMDV inh: -25.0%; Lassa entry inh: 25.9%

What do the screens show for `O=c1[nH]c(=O)n(Cc2ccccc2)c(O)c1C=NCCCn1ccnc1`?
HCMV antiviral: -26.8; Marburg entry inh: inconclusive; FMDV inh: 5.2%; Lassa entry inh: inconclusive

What do the screens show for `CCOc1ccc(Nc2nc(-c3cccc(Cl)c3)c3c(n2)-c2ccccc2OC3)cc1`?
HCMV antiviral: -74.9*; Marburg entry inh: -0.8%[46.1 µM]; FMDV inh: -17.9%; Lassa entry inh: 13.8%[46.1 µM]

Results for Cc1nn(Cc2ccc(Cl)cc2)c(C)c1NC(=O)c1cc(-c2ccc3c(c2)OCO3)on1 ?
HCMV antiviral: -93.7*; Marburg entry inh: inconclusive; FMDV inh: inconclusive; Lassa entry inh: -17.9%

How did COc1ccc(CNC(=O)C2=CC(c3ccc(OC)c(OC)c3)=NS(=O)(=O)N2C)cc1 do in these assays?
HCMV antiviral: -19.5; Marburg entry inh: inconclusive; FMDV inh: -20.3%; Lassa entry inh: -6.2%[46.1 µM]

How did Cc1ccc(C(=O)CSC2=C(C#N)C(c3ccco3)C3=C(CC(C)(C)CC3=O)N2)cc1 (stereo not drawn) do in these assays?
HCMV antiviral: -68.4*; Marburg entry inh: inconclusive; FMDV inh: -29.4%; Lassa entry inh: inconclusive
